Compound activity from PubChem BioAssay.
Marburg entry inh: inhibitors of Marburg virus binding or cell entry; Marburg virus pseudotyped entry inhibition, cell reporter; Potency, µM (doses to about 37.8 µM), most hits filed as inhibitors; hit rate 1.8% among 300,000; AID 540276; calls by dose curve; tested in HEK293 cells
Lassa entry inh: Lassa virus entry inhibition; Lassa virus pseudotype entry inhibition, cell reporter; AID 540256; hit rate 1.2% among 300,000; Potency, µM (doses to about 37.9 µM), hits mostly inhibitors; calls by dose curve; tested in HEK293 cells; further: nearly all actives have a fitted effect of over 50% in size
HCV inh: inhibitors of hepatitis C virus infection | Huh7.5.1 HCVcc-Cre infection, luciferase reporter, 44 h | Potency, µM (doses to about 41.8 µM), most hits filed as inhibitors | hit rate 3.4% among 340,000 | AID 651820; active means well fitted inhibition curve with a large enough effect; inconclusive means small, poorly fitted or top-dose-only effect, or another doubt; inactive means no such curve, though single readings can be large or run the other way
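A cell-based infection assay in which seeded cells (1,000 per well) receive test compound after 4 h, are inoculated with HCVcc-Cre at approximately 0.5 moi, and are incubated 44 h before luminescence detection.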
Vaccinia mCherry: inhibitors of vaccinia virus infection (mCherry reporter signal); Vaccinia virus mCherry reporter infection, fluorescence; Potency, µM (highest dose often 36.5 µM), most hits filed as inhibitors; hit rate 0.63% among 310,000; calls by dose curve; tested in A549 cells; further: nearly all actives have a fitted effect of over 35% in size
HCMV inh: human cytomegalovirus inhibition; HFF cells, HCMV-luciferase reporter, 72 h; hits give low values; activity change, negative = inhibition, % at 57.5 µM; hit rate 4.5% among 410,000; in the data active means activity change below about -60%; inconclusive means no clear call, values can overlap the other calls; inactive means above about -39%
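Human foreskin fibroblasts infected with luciferase-reporter HCMV at MOI 1 PFU/cell, compounds at two doses. Luciferase measured 72 h post infection; normalized to buffer-only basal and Salinomycin (10uM) controls.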
Vaccinia Venus: inhibitors of vaccinia virus (Venus reporter). Vaccinia virus Venus reporter expression, fluorescence. Potency, µM (series often up to 36.5 µM), most hits filed as inhibitors. hit rate 0.46% among 330,000; calls by dose curve; tested in A549 cells; further: nearly all actives have a fitted effect of over 30% in size
Hits are given with their value; n = inactive; u = inconclusive; x = no result shown; ! = not active in a repeat; [ ] = dose if it differs, or a comment. Hits are enriched below; roughly 7.8% of the tested compounds scored in any of these assays.

SMILES	Marburg entry inh	Lassa entry inh	HCV inh	Vaccinia mCherry	HCMV inh	Vaccinia Venus
COc1ccccc1OCCCCN1CCN(c2ccccc2OC)CC1	n	n	u	n	n	n
COc1cccc(Nc2nc(N)c([N+](=O)[O-])c(N3CCOCC3)n2)c1	x	x	n	x	n	x
CNC(=O)c1ccc(NC(=O)c2cc(S(=O)(=O)N(C)C)ccc2N2CCCC2)cc1	x	x	n	x	-100	x
O=C(N/N=C/c1ccc2c(c1)OCO2)c1ccc(NC(=O)c2ccc(F)cc2)cc1	n	n	n	u	-86.3	n
O=c1nc2sc3ccccc3n2c(=O)n1-c1ccc(Cl)c(Cl)c1	n	n	x	n	n	n
O=C(NCc1cccs1)c1ccc2c(c1)sc1nc(-c3ccccc3)cn12	x	n	x	n	x	n
CNc1nc2c(c(=O)n(C)c(=O)n2C)n1CCCc1ccccc1	u	u	11µM	n	u	n
Cc1cc(C)n(CCc2nc3c4ccccc4nc(SCc4ccc(F)cc4)n3n2)n1	x	n	x	n	n	n
CCOC(=O)c1c(C)[nH]c(C)c1S(=O)(=O)N1CCC(C(=O)N2CCN(c3cc(C)ccc3C)CC2)CC1	x	n	x	u	n	u
Cc1oc(-c2ccc3c(c2)OCCO3)cc1C(=O)O	u	1.12µM	n	n	-63.2	n
O=c1[nH]sc2ccccc12	u	n	u	n	-73	n
Cc1ccc2nc(SCC(=O)N3CCOCC3)[nH]c2c1	u	n	n	n	n	n
Cc1nc(Sc2nnnn2C2CC2)c2c(-c3ccccc3)csc2n1	x	x	x	u	x	n
CCOC(=O)c1cc(-c2ccccc2)n(CCCC(=O)Nc2cccc(C)c2C)c1C	x	n	x	n	n	n
c1ccc2c(C(c3c[nH]c4ccccc34)c3c[nH]c4ccccc34)c[nH]c2c1	x	x	x	n	x	n
COc1cc(/C=N/Nc2ccccn2)ccc1OCC(C)C	u	n	8.9µM	u	n	n
Cn1c(CN2CCCCC2)nc2cc(NC(=O)c3ccccc3)ccc21	n	n	n	u	-60.0	n
CCN(CC)c1sc(S(=O)(=O)c2ccccc2)nc1S(=O)(=O)c1ccc(C)cc1	u	u	x	n	-73	n
O=C1CC(C(=O)N2CCN(c3ccccc3Cl)CC2)CN1Cc1ccccc1 (stereo unspecified)	x	x	n	x	n	x
CCN1CCN(Cc2ccc(NC(=O)c3cc(NC(=O)N4CCNC4=O)cc(OC)c3)cc2C(F)(F)F)CC1	x	x	u	n	-68!	u
Cc1ccccc1C1(CC(=O)N2CC3(C)CC2CC(C)(C)C3)CC(=O)N(Cc2cccnc2)C1=O (stereo unspecified)	x	x	x	n	x	n
Cc1occc1C(=O)N/N=C/C=C\c1ccccc1[N+](=O)[O-]	n	n	u	n	-75.0	n
Cn1nnnc1SCCCNCc1ccccc1OCc1ccccc1Cl	u	n	x	n[7.34 µM]	-63	n[7.34 µM]
CN(C)S(=O)(=O)c1cccc(NC(=O)c2ccc(N3CCOCC3)c([N+](=O)[O-])c2)c1	u	u	u	u	-71	n
NC(=O)c1ccc(N2CCN(c3ccc(O)cc3)CC2)c([N+](=O)[O-])c1	u	n	u	u	-66	n
SMILES	Marburg entry inh	Lassa entry inh	HCV inh	Vaccinia mCherry	HCMV inh	Vaccinia Venus
CCn1cc(C2=NC(C)CO2)c2ccccc21 (stereo unspecified)	u	n	u	x	n	x
N=c1ccn(Cc2ccc(Cl)c(Cl)c2)cc1	u	n	3.5µM	x	-97	u
Cn1nnnc1Sc1ncnc2scc(-c3cc4ccccc4o3)c12	x	x	x	x	-99.7	x
O=C(CN1C(=O)c2ccccc2S1(=O)=O)c1ccccc1	u	4µM	n	x	-65	n
COCCCN1C(=O)c2oc3ccccc3c(=O)c2C12C(=O)N(C)c1ccccc12 (stereo unspecified)	n	n	x	n	n	n
CC(=O)N(C)c1ccc(/C=C2\C=Cc3ccccc32)cc1	x	x	x	n	x	n
NC(Cc1ccc(C(F)(F)F)cc1)c1csc(Nc2ccc(C(=O)c3ccccc3)cc2)n1 (stereo unspecified)	x	x	x	u	-63	u
N#Cc1c(NC(=O)CSc2nnc(-c3ccncc3)n2CC2CCCO2)sc2c1CCCC2 (stereo unspecified)	n	n	n	n	-80	n
O=C(NCCc1ccccn1)c1cnn(-c2ncc3c(n2)-c2ccccc2CC3)c1C1CC1	x	x	x	n	x	n
Cc1cc(C)c2c(CC(=O)N3CCN(c4cccc(Cl)c4)CC3)coc2c1	u	n	x	n	n	n
COc1ccc(CNCCC(c2ccc(OC(C)C)cc2)c2ccccc2OC)cc1OC (stereo unspecified)	u	u	12.6µM	n	-98.5	n
O=C(Cn1c(=O)oc2cc(S(=O)(=O)N3CCCCCC3)ccc21)Nc1ccc(F)cc1F	u	n	x	n	n	n
COc1cccc(CN2CCC(N(CCc3ccccc3)Cc3ccccc3)CC2)c1OC	7.9µM	u	11µM	u	-64	u
CC=COC(=O)N[C@@H](c1ccccc1)[C@]1(C(C)=O)CCCC1=O	n	u	x	x	x	x
CCN1CCN(Cc2ccc(NC(=O)c3cc(NC(=O)c4ccno4)cc(OC)c3)cc2C(F)(F)F)CC1	x	x	u	n	n	u
Cc1ccc(-n2c3nc(=O)n(C)c(=O)c-3cc3ccccc32)cc1	n	n	n	n	n	n
CCCCN1CC(c2nc3ccccc3n2CCCCOc2ccccc2C)CC1=O (stereo unspecified)	u	n	x	n	-68	n
Fc1ccc(Nc2nc(NCc3ccco3)c3ccccc3n2)cc1	x	x	10µM	x	n	x
CCOC(=O)c1c(C)n(-c2ccccc2)c2ccc(O)cc12	n	n	10µM	n	u	n
COCc1cc(C)nc(SCC(=O)Nc2ccccc2C)c1C#N	n	n	n	n	n	n
CCCN1CCN(CCCNC(=O)c2cnn(-c3ccc(F)cc3)c2-n2cccc2)CC1	x	n	x	n	n	n
CC(=O)COc1ccc2c3c(c(=O)oc2c1C)CCCCC3	u	u	11µM	n	u	u
COc1ccc(OC)c(Nc2nc(N)nc(CCl)n2)c1	n	u	4µM	n[7.34 µM]	-99	n[7.34 µM]
O=C(Nc1ccc(CSc2ccccc2)cc1)c1ccco1	x	x	n	x	-83.6	x
O=C(COc1ccccc1Cl)Nc1cc(NC(=O)COc2ccccc2Cl)cc(C(=O)O)c1	u	8.9µM	n	n	n	n
